This is an account of results in a collection of fitness landscapes (doi:10.1016/j.celrep.2020.107928).

First the molecules themselves.
B1: Caulobacter ParB omega fusion; a variant is named by its letters at X, in order, B8GW30 (parent)
chain: MESVVVGEPGMSEGRRGLGRGLSALLGEVDAAPAQAPGEQLGGSREAPIEILQRNPDQPRRTFREEDLEDLSNSIREKGVLQPILVRPSPDTAGEYQIVAGERAWRAAQRAGLKTVPIMVRELDDLAVLEIGIIENVQRADLNVLEEALSYKVLMEKFERTQENIAQTIGKSXSHVANXMRLLXLPDEVQSYLVSGELTAXHARAIAAAADPVALAKQIIEGGLSVRETEALARKAPNLSAGKSKGGRPPRVKDTDTQALESDLSSVLGLDVSIDHRGSTGTLTITYATLEQLDDLCNRLTRGI

Whole data set: some 81,000 sequences, median “one-hybrid fitness for binding parS DNA” near -0.17, cut for the highest 2% near 0.51. The entries come from a sample that favours the highest values as a whole. Where only a bound is given, the exact number is not on record here.

Variants of B1 are the subject of the assay. Nature of the assay: one-hybrid fitness for binding parS DNA (scaled: cognate 1, non-cognate 0); higher = stronger binding. Conditions: with parS DNA site. In short, it runs like this:
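Fitness here means the log change in variant-to-wild-type read ratio between plasmids sequenced before and after selection. That scale was set so cognate equals 1 and non-cognate equals 0. The selection was a bacterial one-hybrid screen of Caulobacter ParB libraries, four specificity codons randomised, in E. coli USO carrying a HIS3 reporter with the site 19 bp from the promoter, grown 48 hours at 37°C on M9-minus-histidine with 0.1 mM IPTG and 5 mM 3-AT.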
With TPAN, the “one-hybrid fitness for binding parS DNA” value was no more than 0.2. With FQLR, the “one-hybrid fitness for binding parS DNA” value is no more than 0.2. As for LNTV, the “one-hybrid fitness for binding parS DNA” value is no more than 0.2. Take MPHS: the “one-hybrid fitness for binding parS DNA” value is no more than 0.2.

Regarding CAAN, the “one-hybrid fitness for binding parS DNA” value was no more than 0.2.

Take RSHF: the “one-hybrid fitness for binding parS DNA” value came to 0.257. In the case of RDHC, the “one-hybrid fitness for binding parS DNA” value was no more than 0.2. Consider RMHK, for which the “one-hybrid fitness for binding parS DNA” value was no more than 0.2. As to RSHC, the “one-hybrid fitness for binding parS DNA” value is 0.968.

For RRHC, the “one-hybrid fitness for binding parS DNA” value was 0.616. Turning to RMHC, the “one-hybrid fitness for binding parS DNA” value is 0.979. Turning to RRHF, the “one-hybrid fitness for binding parS DNA” value is no more than 0.2. For the variant RMHL, the “one-hybrid fitness for binding parS DNA” value was no more than 0.2. As to REHC, the “one-hybrid fitness for binding parS DNA” value was no more than 0.2. RRHQ: the “one-hybrid fitness for binding parS DNA” value is no more than 0.2. Consider RPHC, for which the “one-hybrid fitness for binding parS DNA” value is no more than 0.2. Regarding RCHC, the “one-hybrid fitness for binding parS DNA” value came out at 1. Take MHLM: the “one-hybrid fitness for binding parS DNA” value is no more than 0.2. TNRP: the “one-hybrid fitness for binding parS DNA” value was no more than 0.2. The value for MWSS was no more than 0.2; that for SVES was no more than 0.2.

With RHCP, the “one-hybrid fitness for binding parS DNA” value is no more than 0.2. RICH: the “one-hybrid fitness for binding parS DNA” value came out at 0.24. For the variant RKCN, the “one-hybrid fitness for binding parS DNA” value amounted to 0.302. In the case of RICN, the “one-hybrid fitness for binding parS DNA” value is 0.447. Take RRCD: the “one-hybrid fitness for binding parS DNA” value is no more than 0.2. Take RKCS: the “one-hybrid fitness for binding parS DNA” value was determined as 0.855. With RHCS, the “one-hybrid fitness for binding parS DNA” value came to 0.938. As for RRCP, the “one-hybrid fitness for binding parS DNA” value is no more than 0.2.

Take RRCS: the “one-hybrid fitness for binding parS DNA” value was found to be 0.67. For RHCH, the “one-hybrid fitness for binding parS DNA” value was no more than 0.2.

As for RICS, the “one-hybrid fitness for binding parS DNA” value was 1.02.

Regarding RKCP, the “one-hybrid fitness for binding parS DNA” value was no more than 0.2. In the case of PGNH, the “one-hybrid fitness for binding parS DNA” value is no more than 0.2.

Take VCRG: the “one-hybrid fitness for binding parS DNA” value is no more than 0.2. As to IYRT, the “one-hybrid fitness for binding parS DNA” value was no more than 0.2. For the variant LYPG, the “one-hybrid fitness for binding parS DNA” value is no more than 0.2.

As for CREE, the “one-hybrid fitness for binding parS DNA” value was no more than 0.2. As to CEDV, the “one-hybrid fitness for binding parS DNA” value is no more than 0.2. Regarding YGYI, the “one-hybrid fitness for binding parS DNA” value is no more than 0.2. As to FTNL, the “one-hybrid fitness for binding parS DNA” value was no more than 0.2. Turning to MSES, the “one-hybrid fitness for binding parS DNA” value is no more than 0.2. Consider RLCN, for which the “one-hybrid fitness for binding parS DNA” value stood at 0.457. The value for RTCH was 0.289; that for RLCH was 0.22; that for RFCP was no more than 0.2. For RCCS, the “one-hybrid fitness for binding parS DNA” value stood at 1.01. Regarding RLCS, the “one-hybrid fitness for binding parS DNA” value is 1.03. For RTCS, the “one-hybrid fitness for binding parS DNA” value came to 0.99. Take RTCP: the “one-hybrid fitness for binding parS DNA” value is no more than 0.2. In the case of RPCS it was no more than 0.2; in that of RFCS, 1; in that of RCCP, 0.223. Take RFCN: the “one-hybrid fitness for binding parS DNA” value was 0.375. In the case of PMLA it was no more than 0.2; in that of LCAF, no more than 0.2. With IIKG, the “one-hybrid fitness for binding parS DNA” value is no more than 0.2.

Regarding WMTR, the “one-hybrid fitness for binding parS DNA” value is no more than 0.2.

For the variant RCFL, the “one-hybrid fitness for binding parS DNA” value is no more than 0.2. Consider LMPT, for which the “one-hybrid fitness for binding parS DNA” value was no more than 0.2. For VVHG, the “one-hybrid fitness for binding parS DNA” value is no more than 0.2. In the case of EKSI it was no more than 0.2.

With RSCN, the “one-hybrid fitness for binding parS DNA” value stood at 0.407. Consider RACH, for which the “one-hybrid fitness for binding parS DNA” value was 0.306. For RMCD, the “one-hybrid fitness for binding parS DNA” value was no more than 0.2. In the case of RACP it was no more than 0.2. As for RMCP, the “one-hybrid fitness for binding parS DNA” value is no more than 0.2.

Turning to RMCS, the “one-hybrid fitness for binding parS DNA” value turned out to be 1.01.

RSCS: the “one-hybrid fitness for binding parS DNA” value stood at 0.995. In the case of RSCH, the “one-hybrid fitness for binding parS DNA” value came to 0.223.

RACS: the “one-hybrid fitness for binding parS DNA” value was found to be 1. Turning to CVLT, the “one-hybrid fitness for binding parS DNA” value is no more than 0.2.

Regarding RWPM, the “one-hybrid fitness for binding parS DNA” value is no more than 0.2. In the case of GPYM it was no more than 0.2; in that of RKAM, 0.264.

As for RKAQ, the “one-hybrid fitness for binding parS DNA” value was no more than 0.2.

With RKFC, the “one-hybrid fitness for binding parS DNA” value stood at 0.878. For RKAC, the “one-hybrid fitness for binding parS DNA” value stood at 0.878.

For the variant RKFY, the “one-hybrid fitness for binding parS DNA” value was found to be 0.363. Turning to RKFF, the “one-hybrid fitness for binding parS DNA” value was no more than 0.2.

For AFRC, the “one-hybrid fitness for binding parS DNA” value was no more than 0.2. With LDSE, the “one-hybrid fitness for binding parS DNA” value was no more than 0.2. Take NVKW: the “one-hybrid fitness for binding parS DNA” value was no more than 0.2. Consider VMRY, for which the “one-hybrid fitness for binding parS DNA” value was no more than 0.2.
